Only some compounds are listed: those with a hit (about 3.4% of all), similar ones and a draw of the others.
14-3-3 Bad inh: inhibitors of 14-3-3 zeta/Bad binding, primary screen, biochemical, TR-FRET, bovine 14-3-3 zeta; 14-3-3 protein zeta/delta (Bos taurus), P63103; 220,000 compounds, 0.71% hits; TR-FRET 14-3-3zeta/Dy647-pBad peptide displacement, 1 h; inhibition, % at 21.7 µM;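 active = inhibition above about 70%, limit read from the data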;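 also: 0% = full 14-3-3 plus peptide FRET controls and 100% = background without 14-3-3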
Target sequence (P63103 whole entry, looked up): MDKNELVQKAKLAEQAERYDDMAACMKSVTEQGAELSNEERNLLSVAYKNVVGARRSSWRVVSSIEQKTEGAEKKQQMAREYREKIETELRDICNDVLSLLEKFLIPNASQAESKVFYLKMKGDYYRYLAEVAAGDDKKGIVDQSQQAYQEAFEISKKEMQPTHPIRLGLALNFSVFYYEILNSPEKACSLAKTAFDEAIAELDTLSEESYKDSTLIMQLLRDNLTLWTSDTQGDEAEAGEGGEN
Mcl-1 Bim block: inhibitors of Bim peptide binding to Mcl-1, primary screen, biochemical, bead-based flow cytometry, multiplex. Induced myeloid leukemia cell differentiation protein Mcl-1 (Homo sapiens), Q07820. AID 1009, 2008. inhibition, % at 10 µM. 190,000 compounds, 0.1% hits. Bim peptide-Mcl-1 binding; in the data active = inhibition above about 40%;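 also: 0% = no compound tracer wells and 100% = peptide blocker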
Mcl1-Noxa inh: Mcl-1/Noxa binding inhibitors, primary screen, biochemical, TR-FRET, 1536-well; Induced myeloid leukemia cell differentiation protein Mcl-1 (Homo sapiens), Q07820; TR-FRET Mcl-1/Noxa peptide binding, 2 h; inhibition, % at 21.7 µM; 220,000 compounds, 1.5% hits;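 active = compounds that cut the protein-peptide binding signal by more than 50% relative to plate controls in a single-dose test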;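 also: His-tagged Mcl-1 with rhodamine Noxa BH3 peptide and terbium anti-His antibody; 0% = Mcl-1 plus Noxa peptide wells and 100% = peptide-only wells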
Calpain2 inh: inhibitors of pig calpain II, primary screen, biochemical, fluorogenic peptide substrate, 1536-well; inhibition, % at 16 µM; purified calpain II, 30 min; AID 1236, 2008; 220,000 compounds, 0.37% hits;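 active = inhibition above about 50%, limit read from the data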
Mcl1-Bid inh: Mcl-1/Bid binding inhibitors, primary screen, biochemical, TR-FRET, 1536-well. TR-FRET Mcl-1/Bid-Dy647 peptide binding. inhibition, % at 21.7 µM. 220,000 compounds, 0.97% hits;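 active = compounds that cut the binding signal by more than half at the single screening dose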;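 also: His-tagged Mcl-1 with europium anti-His antibody binding Bid BH3 peptide; 0% = Mcl-1 plus peptide wells and 100% = peptide-only wells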
p47phox inh: p47phox/p22phox peptide binding inhibitors, primary screen, biochemical, uHTS, NADPH oxidase regulatory subunit; 220,000 compounds, 0.53% hits; fluorescence polarization, 2 h; inhibition, % at 24.7 µM;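 active = inhibition above about 30%, limit read from the data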;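 also: 0% = p47phox with labelled peptide and 100% = labelled peptide alone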
Numbers without * were called inactive; . = no result shown.

SMILES	14-3-3 Bad inh	Mcl-1 Bim block	Mcl1-Noxa inh	Calpain2 inh	Mcl1-Bid inh	p47phox inh
CSc1ncc(/C=C2/C(=O)NC(=O)N(c3ccc(Cl)cc3)C2=O)cn1	0.3	1.0	42.8	12.3	-9.8	1.0
c1ccc(CCN2CCC(N3CCN(c4ccccc4)CC3)CC2)cc1	14.7	-2.0	11.4	-8.5	-15.7	-14.3
Cc1nc2ccccc2c(=O)n1-c1ccc(F)cc1	-4.9	-2.0	9.9	13.1	-1.3	32.3*
Cc1ccc(NP(=O)(c2ccccc2)c2nc3ccccc3s2)cc1 (stereo not drawn)	-7.5	-2.0	6.4	2.5	-19.1	2.7
CC1(C)OC(c2ccccc2)=C/C(=C/C=C2C(=O)NC(=S)NC2=O)O1	-12.4	26.0	-29.9	-72.3	-23.6	-249.0
Cc1ccc(CN2CCN(Cc3ccccc3F)CC2)cc1	56.6	-3.0	16.1	-12.8	7.4	4.2
Clc1ccc(OCC#CCN2CCCC2)cc1	32.7	0.0	5.4	5.5	-4.6	0.8
CN1CCN(C(=O)COc2ccc(-c3nc4ccccc4s3)cc2)CC1	3.0	-1.0	16.9	-53.6	1.8	-11.5
CCOC(=O)Cc1csc(NC(=O)c2c(O)c3ccccc3n(CCC(C)C)c2=O)n1	-6.2	-2.0	-9.0	-282.2	-35.1	-10.0
CN(C)C1(CNC(=O)c2ccc(Cl)c(S(=O)(=O)NCc3ccco3)c2)CCCCC1	-6.3	1.0	7.3	-25.8	-41.6	-2.4
COCCNP(=O)(c1ccccc1)c1nc2ccccc2s1 (stereo not drawn)	1.5	-2.0	3.7	5.6	57.6*	-9.8
CC(=O)OC1(c2ccccc2)CCN(C)CC1(C)C (stereo not drawn)	13.3	1.0	9.7	24.1	-0.1	6.7
Cc1oc(-c2ccccc2Cl)nc1CN1C(=O)CN=C(c2ccccc2)c2ccccc21	6.2	1.0	4.4	12.2	4.8	-9.6
FC(F)(F)c1ccccc1CN1CCN(Cc2ccccc2)CC1	73.6*	-2.0	11.8	3.7	11.6	-7.6
CCN(CC)c1ccc(/C=C2\C(=O)NC(=O)N(Cc3ccco3)C2=O)cc1	-18.2	0.0	19.2	8.0	-58.1	126.5*
O=C1NC(=S)N(c2ccccc2F)C(=O)/C1=C\c1cccs1	17.5	-4.0	86.2*	-32.6	32.0	-3.4
CN(C)C1=C(C#N)C(c2ccccc2)=NP(N(C)C)(N(C)C)=N1	-8.2	3.0	9.9	-0.3	-2.3	-26.2
O=P(Nc1cccc(Cl)c1)(Oc1ccccc1)Oc1ccccc1	-0.7	1.0	6.4	59.6*	18.4	-7.4
CCCCCCNC(=O)N[C@H](Cc1ccc(O)cc1)C(=O)NCCC[C@H]1CN2C(=NC[C@H]2CCC)N1CC1CCC1	-11.1	.	18.0	23.8	-45.0	59.9*
O=c1oc2ccccc2c(O)c1[C@H]1c2ccc(O)cc2Oc2c1c(=O)oc1ccccc21	7.5	.	60.7*	8.2	-0.8	-29.8
CN1/C(=C\C=C2C(=O)NC(=S)NC2=O)C(C)(C)c2ccccc21	-24.1	-3.0	-35.5	0.1	82.4*	-231.7
CCCN(CC#CCOc1ccc(OC)cc1)CCC	93.9*	0.0	18.9	12.8	20.6	-13.0
CCCCN(Cc1ccccc1)C1CCN(CCc2ccccc2)CC1	17.2	-7.0	50.7*	-2.2	16.4	-7.3
O=C1NC(=O)N(CC2CCCO2)C(=O)/C1=C/c1cccs1 (stereo not drawn)	-2.3	.	12.6	-6.2	-43.8	-14.1
O=C1NC(=O)C(CCc2ccncc2)(C2CCCCC2)C(=O)N1	-4.4	-1.0	-1.6	9.5	-6.8	5.3
COc1ccc2[nH]c(C)c(CCN3CCC(=O)C(C)C3C)c2c1 (stereo not drawn)	6.1	-3.0	18.6	60.1*	-13.9	-12.9
COC(=O)C1=Nc2ccccc2/C1=C\c1c(O)n(-c2cc(OC)ccc2OC)c(=O)[nH]c1=O	40.1	1.0	65.3*	-32.0	22.8	-55.7
CCOc1ccc(N2C(=O)/C(=C\c3cccs3)C(=O)NC2=S)cc1	40.1	2.0	66.7*	-16.9	35.5	14.9

Assay outcomes (PubChem BioAssay)
